Compound activity (PubChem)
PrPC TRFRET = cell surface PrPC inhibition, primary TR-FRET screen | TR-FRET read-out | inhibition, % at 13.8 µM | actives 0.43% (n = 370,000); in the data active = inhibition above about 24%; note: 0% = median of the test wells and 100% = reference compound wells
Yp Topo-I inh = inhibitors of Yersinia pestis topoisomerase I; actives 0.064% (n = 360,000); AID 504884; Y. pestis Topo-I cleavage product accumulation, plate reader; activity, % at 10 µM; in the data active = activity above about 50%, passing the limit was not always enough
GDH-TPI counter-1 = GDH-TPI coupled enzyme inhibition counter-screen. GDH-TPI coupled enzyme counterscreen, NADH absorbance. inhibition, % at 4.8 µM. actives 1.2% (n = 360,000). AID 588335; in the data active = inhibition above about 30%;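 note: 0% = DMSO wells and 100% = wells lacking the enzyme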
TcdB GH inh = inhibitors of Clostridioides difficile toxin B glycohydrolase; TcdB glycohydrolase enzymatic assay, plate reader; inhibition, % at 9.99 µM; actives 0.24% (n = 350,000)
Target sequence (P18177 whole entry, looked up): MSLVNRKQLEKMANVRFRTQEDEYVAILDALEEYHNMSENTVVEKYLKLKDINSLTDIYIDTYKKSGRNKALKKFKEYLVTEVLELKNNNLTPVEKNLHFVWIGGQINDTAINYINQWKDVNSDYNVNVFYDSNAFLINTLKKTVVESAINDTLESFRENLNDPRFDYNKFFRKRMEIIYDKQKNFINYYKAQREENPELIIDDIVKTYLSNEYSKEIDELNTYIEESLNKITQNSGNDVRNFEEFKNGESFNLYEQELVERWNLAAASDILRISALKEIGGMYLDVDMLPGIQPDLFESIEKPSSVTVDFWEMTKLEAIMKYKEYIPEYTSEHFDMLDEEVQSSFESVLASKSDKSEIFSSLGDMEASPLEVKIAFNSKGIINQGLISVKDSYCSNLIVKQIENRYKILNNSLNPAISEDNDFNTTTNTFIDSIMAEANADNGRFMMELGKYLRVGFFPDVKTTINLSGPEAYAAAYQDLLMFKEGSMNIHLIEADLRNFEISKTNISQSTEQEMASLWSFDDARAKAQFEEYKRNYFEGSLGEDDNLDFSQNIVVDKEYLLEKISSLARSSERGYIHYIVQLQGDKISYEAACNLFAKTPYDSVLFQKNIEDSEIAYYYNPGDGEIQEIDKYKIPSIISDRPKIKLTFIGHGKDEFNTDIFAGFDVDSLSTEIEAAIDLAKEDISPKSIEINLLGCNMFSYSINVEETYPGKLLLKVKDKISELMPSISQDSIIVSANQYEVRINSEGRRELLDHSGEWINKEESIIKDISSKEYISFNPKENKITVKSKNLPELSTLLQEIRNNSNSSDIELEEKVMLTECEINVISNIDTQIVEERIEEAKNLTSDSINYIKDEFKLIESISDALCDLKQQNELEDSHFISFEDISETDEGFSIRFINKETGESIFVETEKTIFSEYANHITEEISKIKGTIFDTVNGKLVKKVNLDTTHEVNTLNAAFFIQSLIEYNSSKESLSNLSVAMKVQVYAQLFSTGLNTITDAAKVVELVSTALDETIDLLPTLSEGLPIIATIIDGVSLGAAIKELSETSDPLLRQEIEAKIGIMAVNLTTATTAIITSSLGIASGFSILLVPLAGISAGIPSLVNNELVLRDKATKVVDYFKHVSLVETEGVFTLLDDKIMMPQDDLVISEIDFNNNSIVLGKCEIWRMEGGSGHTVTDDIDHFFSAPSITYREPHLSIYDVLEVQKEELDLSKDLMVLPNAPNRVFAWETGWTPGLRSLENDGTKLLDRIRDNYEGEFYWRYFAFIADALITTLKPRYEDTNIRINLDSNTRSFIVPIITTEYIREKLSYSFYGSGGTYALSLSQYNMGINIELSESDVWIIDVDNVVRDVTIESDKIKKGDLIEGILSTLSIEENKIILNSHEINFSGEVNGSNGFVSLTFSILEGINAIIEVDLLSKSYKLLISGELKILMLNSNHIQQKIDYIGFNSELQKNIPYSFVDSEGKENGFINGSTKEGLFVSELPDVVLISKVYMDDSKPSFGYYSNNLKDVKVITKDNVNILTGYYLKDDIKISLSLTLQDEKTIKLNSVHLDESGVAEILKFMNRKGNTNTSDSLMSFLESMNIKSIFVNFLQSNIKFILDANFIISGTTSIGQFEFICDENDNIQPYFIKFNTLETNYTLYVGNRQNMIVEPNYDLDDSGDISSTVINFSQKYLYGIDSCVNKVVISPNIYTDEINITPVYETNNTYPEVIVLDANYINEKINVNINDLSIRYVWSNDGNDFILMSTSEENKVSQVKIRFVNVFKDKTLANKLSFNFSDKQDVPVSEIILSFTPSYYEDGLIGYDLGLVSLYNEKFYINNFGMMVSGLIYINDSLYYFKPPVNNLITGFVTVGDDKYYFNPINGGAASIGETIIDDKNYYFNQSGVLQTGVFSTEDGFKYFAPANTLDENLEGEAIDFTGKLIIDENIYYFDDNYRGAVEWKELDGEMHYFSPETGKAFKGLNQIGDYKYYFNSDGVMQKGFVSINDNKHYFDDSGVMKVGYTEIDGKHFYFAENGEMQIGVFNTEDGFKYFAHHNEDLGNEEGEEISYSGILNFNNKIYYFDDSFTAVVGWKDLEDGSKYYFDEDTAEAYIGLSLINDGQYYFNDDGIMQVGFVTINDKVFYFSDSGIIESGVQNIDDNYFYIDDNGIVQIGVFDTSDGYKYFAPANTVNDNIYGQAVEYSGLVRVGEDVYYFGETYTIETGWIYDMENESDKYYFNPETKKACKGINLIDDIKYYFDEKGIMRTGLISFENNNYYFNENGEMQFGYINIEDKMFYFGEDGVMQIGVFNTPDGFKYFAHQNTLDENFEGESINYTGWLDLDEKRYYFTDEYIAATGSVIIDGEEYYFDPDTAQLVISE
FBA Mtb inh = Mtb fructose-bisphosphate aldolase inhibition | P9WQA3 | purified M. tuberculosis FBA, fluorescence read-out | inhibition, % at 1 µM | actives 2.3% (n = 360,000); in the data active = inhibition above about 27%;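 note: 0% = vehicle and 100% = reference inhibitor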
Mtb FBA inh conf = confirmation of M. tuberculosis fructose-bisphosphate aldolase inhibitors; shares compounds with FBA Mtb inh; purified M. tuberculosis FBA, fluorescence read-out; inhibition, % at 1 µM; actives 78% (n = 5,600); AID 651616; in the data active = inhibition above about 27%;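 note: 0% = vehicle wells and 100% = reference inhibitor wells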
GDH-TPI counter-2 = inhibits GDH-TPI coupling enzymes, flagging Mtb FBA hits. actives 81% (n = 5,600). GDH-TPI coupled enzyme counterscreen, fluorescence. inhibition, % at 1 µM. shares compounds with FBA Mtb inh
The depositor's hits bear a star. Hits are enriched below; roughly 3.2% of the tested compounds scored in any of these assays. Cut-off read from the data, not from the text of the source, unless noted: active = inhibition above about 10%; inactive = the rest.

Screening O=C(Nc1ccc(Cl)cc1)Nc1ccccc1C(=O)O returned PrPC TRFRET 0, Yp Topo-I inh 5, GDH-TPI counter-1 2, TcdB GH inh 1, FBA Mtb inh 54*, Mtb FBA inh conf -1 and GDH-TPI counter-2 -3.
For N#Cc1nc(-c2ccc(F)cc2)oc1NCc1ccccc1 the results were PrPC TRFRET -1, Yp Topo-I inh 4, GDH-TPI counter-1 1, TcdB GH inh 0, FBA Mtb inh 81*, Mtb FBA inh conf 165* and GDH-TPI counter-2 120*.
CC(C)c1ccc(NS(=O)(=O)c2cccc3cccnc23)cc1 was read as PrPC TRFRET 0, Yp Topo-I inh 18, GDH-TPI counter-1 -5, TcdB GH inh 1 and FBA Mtb inh -2.
For Cc1ccc(S(=O)(=O)Nc2ccc3c(c2)C(=O)N([C@@H](C)CO)C[C@@H](C)[C@H](CN(C)S(=O)(=O)c2cn(C)cn2)O3)cc1 the results were TcdB GH inh 1.
CO[C@H]1CN(C)C(=O)c2cc(NC(=O)Nc3ccc(F)cc3)ccc2OC[C@H](C)NC[C@H]1C was read as TcdB GH inh -7.
Screening CCN(CC)c1ccc(/C=N/NC(=O)CNC(=O)c2ccc3c(c2)OCCO3)cc1 returned PrPC TRFRET -3, Yp Topo-I inh -7, GDH-TPI counter-1 42*, TcdB GH inh 0, FBA Mtb inh 47*, Mtb FBA inh conf 54* and GDH-TPI counter-2 47*.
For C=CCNC(=O)C1CCN(c2nc(C)cc(-c3ccccc3)n2)CC1 the results were Yp Topo-I inh -8, GDH-TPI counter-1 9, TcdB GH inh 1, FBA Mtb inh 33*, Mtb FBA inh conf 5 and GDH-TPI counter-2 1.
`COc1ccc2c(c1)C(=O)[C@H](O)[C@@H](c1ccc(OC)c(Br)c1)O2` gave PrPC TRFRET -1 and TcdB GH inh 1.
For COC(=O)c1cnn2c3c(c(C)nc12)CCCC3 the results were PrPC TRFRET 7, Yp Topo-I inh -1, GDH-TPI counter-1 2, FBA Mtb inh 74*, Mtb FBA inh conf 130* and GDH-TPI counter-2 107*.
Screening CCC(=O)N1[C@@H]2c3ccc(-c4ccccc4F)c(=O)n3C[C@H]1[C@H](CO)[C@H]2C(=O)NC1CCC1 returned TcdB GH inh -2.
O=C(Nc1ccc([N+](=O)[O-])cn1)c1ccc(Br)o1 was read as PrPC TRFRET -44, Yp Topo-I inh -5, GDH-TPI counter-1 27, FBA Mtb inh 95*, Mtb FBA inh conf 0 and GDH-TPI counter-2 -4.
CO[C@@H]1CC[C@H]2CCN(C)C(=O)[C@H](C)N(C)C(=O)c3cc(C#N)ccc3OC[C@@H]1O2 was read as TcdB GH inh 0.
`Brc1c(CSc2nc3ccccc3s2)nc2ncccn12` gave PrPC TRFRET 2, Yp Topo-I inh 17, GDH-TPI counter-1 -3, FBA Mtb inh 28*, Mtb FBA inh conf 108* and GDH-TPI counter-2 82*.
`NC(=O)c1cc2ccccc2oc1=NCc1ccccc1` gave PrPC TRFRET -9, Yp Topo-I inh 27, GDH-TPI counter-1 7 and FBA Mtb inh 3.
Screening Nc1ccc(-c2nc3ncccc3o2)c(Cl)c1 returned PrPC TRFRET 11, Yp Topo-I inh 2, GDH-TPI counter-1 47*, TcdB GH inh 1, FBA Mtb inh 91*, Mtb FBA inh conf 1 and GDH-TPI counter-2 3.
`C[C@H](CO)N1C[C@H](C)[C@@H](CN(C)C(=O)C2CCCCC2)OCCCC[C@H](C)Oc2ccc(NC(=O)Cc3ccccc3)cc2C1=O` gave TcdB GH inh 1.
`CC(C)OCCCNC(=O)c1c(N)n(CC2CCCO2)c2nc3ccccc3nc12` (configuration not stated) gave PrPC TRFRET -9, Yp Topo-I inh 11, GDH-TPI counter-1 5, TcdB GH inh -1, FBA Mtb inh 49*, Mtb FBA inh conf active and GDH-TPI counter-2 active.
For O=C(N[C@@H]1CC[C@@H](CC(=O)N2CCOCC2)O[C@H]1CO)c1ccccn1 the results were TcdB GH inh -3.
For Cc1cc(=O)oc2c(C)c(OCC(=O)NCc3ccccn3)ccc12 the results were PrPC TRFRET -5, Yp Topo-I inh 3, GDH-TPI counter-1 11, TcdB GH inh 1 and FBA Mtb inh 5.
For O=c1cc(-c2ccccc2)oc2c1ccc1ccccc12 the results were PrPC TRFRET -1 and TcdB GH inh 0.
Cc1ccc(-c2nc3ncccc3o2)cc1NC(=O)C(C)(C)C was read as PrPC TRFRET -3, Yp Topo-I inh -11, GDH-TPI counter-1 4, TcdB GH inh 1, FBA Mtb inh 30*, Mtb FBA inh conf 26 and GDH-TPI counter-2 22*.
Cc1cccc(S(=O)(=O)c2c(N)n(/N=C/c3ccccc3)c3nc4ccccc4nc23)c1 was read as PrPC TRFRET 3, Yp Topo-I inh 0, GDH-TPI counter-1 7 and FBA Mtb inh -2.
Screening CCOc1ccc(NC(=O)COc2cccc3cccnc23)cc1S(=O)(=O)N1CCCC1 returned PrPC TRFRET -1, Yp Topo-I inh 27, GDH-TPI counter-1 0, TcdB GH inh 2 and FBA Mtb inh 3.
COC(=O)c1sc2ccccc2c1N was read as PrPC TRFRET -5, Yp Topo-I inh 3, GDH-TPI counter-1 1, TcdB GH inh 0, FBA Mtb inh 79*, Mtb FBA inh conf active and GDH-TPI counter-2 active.
For COc1ccc(CN2C[C@@H](C)[C@H](OC)CN(C)C(=O)c3cc(NC(=O)C4CC4)ccc3OC[C@H]2C)cc1 the results were TcdB GH inh 1.
For O=C(Nc1ccc2c(c1)OCO2)c1cccs1 the results were PrPC TRFRET 3, Yp Topo-I inh 0, GDH-TPI counter-1 14 and FBA Mtb inh -1.
For CCCN(CCC)CCNC(=O)c1cc2c(-c3ccccc3F)nn(C)c2s1 the results were PrPC TRFRET -11, Yp Topo-I inh 3, GDH-TPI counter-1 7, TcdB GH inh 2, FBA Mtb inh 87*, Mtb FBA inh conf 100* and GDH-TPI counter-2 81*.
For N#Cc1c(N)oc(-c2ccco2)c1-c1ccco1 the results were PrPC TRFRET -9, Yp Topo-I inh -11, GDH-TPI counter-1 12, FBA Mtb inh 33*, Mtb FBA inh conf 42* and GDH-TPI counter-2 26*.
Cc1[nH]c2ccccc2c1/C=N/NC(=O)c1cccc(F)c1 was read as PrPC TRFRET -6, Yp Topo-I inh -2, GDH-TPI counter-1 19, TcdB GH inh 0 and FBA Mtb inh 2.
`CCOC(=O)c1nn(-c2ccc3c(c2)OCCO3)cc1O` gave PrPC TRFRET -4, Yp Topo-I inh 7, GDH-TPI counter-1 4, TcdB GH inh 1, FBA Mtb inh 31*, Mtb FBA inh conf 93* and GDH-TPI counter-2 65*.
